# Screening results: PubChem, National Center for Advancing Translational Sciences (NCATS)
# The entries come from a sample that favours hits as a whole.
# LmPK inh = inhibitors of Leishmania mexicana pyruvate kinase. Q27686. purified LmPK, Kinase-Glo ATP luminescence, 1 h. Potency, µM (top dose mostly 57.5 µM), usual class: inhibitors. 290,000 compounds, 0.37% hits
#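 ATP generated from ADP (0.1 mM) and PEP (0.5 mM) by 0.1 nM LmPK over 1 h at room temperature (pH 7.2 imidazole buffer) was detected by coupled luciferase luminescence. Values were normalized to uninhibited and no-enzyme wells.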
# Sm TGR inh = inhibitors of Schistosoma mansoni thioredoxin glutathione reductase. purified TGR, DTNB reduction, TNB absorbance 405 nm. Q962Y6. 360,000 compounds, 3% hits. Potency, µM (series often up to 114 µM), most hits filed as inhibitors; further: nearly all actives have a fitted effect of over 60% in size
#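 Kinetic colorimetric format: TGR-catalysed, NADPH-driven DTNB reduction monitored via TNB absorbance. Enzyme dispensed at 20 nM; compound exposure 15 min at room temperature before reaction start.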
# Giardia FBPA inh = Giardia lamblia aldolase inhibition | purified Giardia FBPA | AID 2451 | 290,000 compounds, 0.71% hits | A8B2U2 | Potency, µM (titrated, usually from 59.6 µM), usual class: inhibitors; further: nearly all actives have a fitted effect of over 55% in size
# Target sequence (A8B2U2 whole entry, looked up): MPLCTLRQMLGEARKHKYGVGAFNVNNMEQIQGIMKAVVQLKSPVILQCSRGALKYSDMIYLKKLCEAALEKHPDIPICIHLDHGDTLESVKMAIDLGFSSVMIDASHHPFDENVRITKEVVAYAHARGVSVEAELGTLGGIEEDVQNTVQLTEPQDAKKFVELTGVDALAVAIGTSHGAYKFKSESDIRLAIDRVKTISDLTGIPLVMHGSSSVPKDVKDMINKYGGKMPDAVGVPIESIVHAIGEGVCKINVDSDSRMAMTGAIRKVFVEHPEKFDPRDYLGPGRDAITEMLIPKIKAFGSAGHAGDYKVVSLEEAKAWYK
#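 Giardia FBPA (40 nM reagent) was preincubated 10 min at RT with compound (up to 57.5 uM final), then substrate plus GAPDH/TPI/NAD/arsenate coupling system with diaphorase/resazurin was added; resorufin fluorescence (525/598 nm) was read after 20 min.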
# Shiga toxin inh = blocks Shiga toxin action in Vero cells; Vero cells, Shiga toxin protein synthesis inhibition reporter; inhibition, % at 38.7 µM; 290,000 compounds, 9.2% hits; AID 2315; in the data active means inhibition mostly above about 28%, no sharp cut-off; inactive means mostly below about 43%
# Tb PYK inh = blocks Trypanosoma brucei pyruvate kinase | Q57TT1 | TbPYK enzyme, Kinase-Glo Plus ATP luminescence, 45 min | Potency, µM (highest dose often 76.8 µM), hits mostly inhibitors | 410,000 compounds, 0.12% hits | AID 624173; further: nearly all actives have a fitted effect of over 50% in size
#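 Assay buffer: 50 mM TEA pH 7.2, 100 mM KCl, 10 mM MgCl2, 0.05% BSA, 0.01% Tween-20. Pyruvate kinase from T. brucei plus substrate met compound, then ADP (130 uM final). Luminescence was read post 45 min RT.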
# Cycloheximide cs = counter-screen for Shiga toxin inhibitors: cycloheximide protein synthesis inhibition | max response, % | AID 2314 | cell reporter, cycloheximide protein synthesis inhibition counterscreen | 300,000 compounds, 12% hits; in the data active means max response mostly above about 13%, no sharp cut-off; inactive means mostly below about 14%; further: read at 38.3 µM for the half of the compounds with a filed dose
# Hits are given with their value; – = inactive; ? = inconclusive; · = no result given; [ ] = remark or other dose. Unless noted, the call rests on the fitted dose curve; in most records, active means well fitted curve in the direction sought with a large enough effect; inconclusive means small, poorly fitted or top-dose-only effect, or another doubt; inactive means no such curve, though single readings can be large; an effect the other way counts as inactive or inconclusive.
SMILES,LmPK inh,Sm TGR inh,Giardia FBPA inh,Shiga toxin inh,Tb PYK inh,Cycloheximide cs
CC(C)c1cc(-c2nc(-c3cccc(Cl)c3)no2)n[nH]1,·,–,·,·,–,·
Cc1ccc(CN2CCCn3nc(C(=O)NCc4ccc(OC(C)C)cc4)cc3C2=O)cc1,·,–,·,·,–,·
COc1ccc(C)cc1NC(=O)NC(C)c1c(-n2cccc2)sc(C)c1C (configuration not stated),·,–,·,·,–,·
CN(C)c1cccc(C(=O)NC2CCCCCC2)c1,–,–,–,43,–,40
CC(=O)N1[C@H](Cc2ccccc2)C=C[C@]1(C)C(=O)NCc1ccccn1,–,–,–,–,–,–
Cc1cc(Nc2ccccc2)nc(-c2ccccc2O)n1,–,–,–,106.8,–,34.9
Cc1ccc(C(=O)CSc2nnc(-c3ccco3)n2CC2CCCO2)cc1 (configuration not stated),–,20µM,–,–,–,–
CCOC(=O)c1[nH]c(=S)n(-c2ccccc2)c1C(=O)OCC,·,·,·,·,2.5µM,·
Cc1ccc(S(=O)(=O)CCC(=O)Oc2ccc(-c3nnco3)cc2)cc1,·,20µM,·,·,–,·
O=C1c2ccccc2NC(c2ccc(-c3cccc([N+](=O)[O-])c3)o2)N1O (configuration not stated),–,?,?,–,–,–
COc1ccc(C)c2sc(N(Cc3cccnc3)C(=O)c3cccs3)nc12,·,–,·,·,–[15.4 µM],·
CCOc1ccc(S(=O)(=O)c2c(C(=O)c3ccc(C)cc3)cnc3cc4c(cc23)OCCO4)cc1,–,–,–,–,–,–
Fc1ccc(-n2nnnc2-c2cnc(-c3cccs3)nc2C(F)(F)F)cc1,–,–,–,–,–,–
Cc1[nH]c2ccc(C(=O)NC3CCC(C)CC3)cc2c1C (configuration not stated),–,–,–,58,–,26
COc1ccccc1/C=C/c1nc2ccc(OC(C)=O)cc2c(=O)o1,–,?,–,–,–,–
CCCNC(=O)Cn1nc(-c2ccc(C)c(C)c2)c2cnc3ccc(OC)cc3c21,·,–,·,·,–,·
CCCCn1c(SCC(=O)NC(C)CC)nc2ccc(N3CCOCC3)cc2c1=O (configuration not stated),–,?,?,–,–,–
OC(COc1ccc2c(c1)CCC2)Cn1cnc2ccccc21 (configuration not stated),–,–,–,74,–,–
CCc1ccc(NC(=S)NC(=O)CC(C)C)cc1,–,–,–,19,–,70
C=CCNC(=O)N1CCc2nc(COc3ccccc3)c3c(c2C1)CO[C@@H](C)C3,–[11.5 µM],·,–[12.9 µM],·,·,·
COc1ccc(S(=O)(=O)N2CCN(C(=O)C3COc4ccccc4O3)CC2)cc1 (configuration not stated),·,18µM,·,·,–,·
CCc1ccc(OCCCC(=O)NCc2ccco2)cc1,–,?,–,–,–,–
Cc1ncc(COC(=O)C(C)C)c2cc(C(=O)Nc3ccccc3C(F)(F)F)c(=O)oc12,·,–,·,·,–,·
COc1cccc(CCNC(=O)c2ccc(C#N)cc2)c1,–,–,–,38.2,–,20.9
COC(=O)COc1ccc2c(c1)O/C(=C\c1cccc([N+](=O)[O-])c1)C2=O,–,–,–,–,–,–
SMILES,LmPK inh,Sm TGR inh,Giardia FBPA inh,Shiga toxin inh,Tb PYK inh,Cycloheximide cs
C/C(=N\Nc1ccccn1)c1ccc(S(=O)(=O)NCc2ccco2)cc1,–,–,–,81,–,44
COC(=O)c1cccc(NC(=O)c2ccco2)c1,–,–,–,–,–,–
COc1ccc(NC(=O)C2c3ccccc3OCC(=O)N2Cc2cccnc2)cc1 (configuration not stated),·,·,·,·,–,·
COc1cc(CO)c(Br)cc1OCC(N)=O,–,·,–,–,–,–
O=C(NC(=S)NCc1cccnc1)c1cc(Br)ccc1Cl,–,–,·,–,–,–
c1ccc(-c2ccc(-c3nc(-c4ccncc4)no3)cc2)cc1,–,–[11.4 µM],–,–,–,35
CN(C)NC(=S)NC1CC2CCC1C2 (configuration not stated),–,–,–,–,–,–
COc1ccccc1-c1nnc(SCC(=O)N2CCOCC2)o1,–,–,–,–,–,–
O=C1/C(=C\c2ccccc2)CCc2c1[nH]c1ccccc21,–,–,–,52.0,–,42.1
Cc1cnc(CNc2ncnc3ccc(-c4ccccc4C#N)cc23)cn1,·,·,–,·,·,·
CN=C1N[C@H](c2ccccc2)N(c2ccccc2)S1,·,·,22µM,–,·,27
CC(C)c1ccc(NC(=O)c2ccccc2NC(=O)C2CCCCC2C(=O)O)cc1 (configuration not stated),–,–,–,60.2,–,39.1
